A collection of fitness landscapes (doi:10.1016/j.celrep.2020.107928)
The full ranking holds about 81,000 sequences; the median of “one-hybrid fitness for binding parS DNA” is about -0.17, and the highest 2% start at about 0.51. Shown is part of a subset that was picked to be rich in the highest values.

B1: Caulobacter ParB omega fusion; a variant is named by its letters at X, in order, B8GW30 (parent)
chain: MESVVVGEPGMSEGRRGLGRGLSALLGEVDAAPAQAPGEQLGGSREAPIEILQRNPDQPRRTFREEDLEDLSNSIREKGVLQPILVRPSPDTAGEYQIVAGERAWRAAQRAGLKTVPIMVRELDDLAVLEIGIIENVQRADLNVLEEALSYKVLMEKFERTQENIAQTIGKSXSHVANXMRLLXLPDEVQSYLVSGELTAXHARAIAAAADPVALAKQIIEGGLSVRETEALARKAPNLSAGKSKGGRPPRVKDTDTQALESDLSSVLGLDVSIDHRGSTGTLTITYATLEQLDDLCNRLTRGI

Variants of: B1
Assay: one-hybrid fitness for binding parS DNA (scaled: cognate 1, non-cognate 0); higher = stronger binding
Settings: with parS DNA site
How it was run: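 Fitness here means the log change in variant-to-wild-type read ratio between plasmids sequenced before and after selection. That scale was set so cognate equals 1 and non-cognate equals 0. The selection was a bacterial one-hybrid screen of Caulobacter ParB libraries, four specificity codons randomised, in E. coli USO carrying a HIS3 reporter with the site 19 bp from the promoter, grown 48 hours at 37°C on M9-minus-histidine with 0.1 mM IPTG and 5 mM 3-AT.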

Variant	one-hybrid fitness for binding parS DNA
HYYD	≤ 0.2
DGDR	≤ 0.2
RIDP	≤ 0.2
RIDG	0.831
RIDN	0.388
RINE	≤ 0.2
RINR	≤ 0.2
RING	1.03
QLMK	≤ 0.2
SRNE	≤ 0.2
GGVR	≤ 0.2
RMWP	≤ 0.2
RCWS	1.09
RSWS	0.989
RMWS	1.05
RCWN	0.401
RPWS	≤ 0.2
RSWD	≤ 0.2
RSWP	≤ 0.2
RMWD	≤ 0.2
PQAF	≤ 0.2
RMKV	≤ 0.2
CHNG	≤ 0.2
TAAQ	≤ 0.2
SDSD	≤ 0.2

Variant	one-hybrid fitness for binding parS DNA
GVLC	≤ 0.2
RKVA	0.527
RKKA	0.846
TGNL	≤ 0.2
DKAR	≤ 0.2
AWNT	≤ 0.2
KHTD	≤ 0.2
YNPS	≤ 0.2
QHAY	≤ 0.2
RQLF	0.241
RTFK	≤ 0.2
RTAG	1
RTFY	0.479
RTAM	0.311
RTFG	1.01
RTAH	0.21
TEAR	≤ 0.2
CSDF	≤ 0.2
IWPL	≤ 0.2
CTLY	≤ 0.2
PPSK	≤ 0.2
YQCG	≤ 0.2
RLVA	0.567
NLVA	≤ 0.2
RLKA	0.796

Variant	one-hybrid fitness for binding parS DNA
DLVA	≤ 0.2
ALKA	≤ 0.2
CLKA	≤ 0.2
LHAG	≤ 0.2
QGGK	≤ 0.2
TMSY	≤ 0.2
QLMM	≤ 0.2
SQKG	≤ 0.2
REVC	≤ 0.2
RCVC	0.965
RSVC	0.775
RSVH	≤ 0.2
RPVC	≤ 0.2
RSVD	≤ 0.2
AWDA	≤ 0.2
HGSI	≤ 0.2
DKKR	≤ 0.2
SPNA	≤ 0.2
LWAR	≤ 0.2
VAPG	≤ 0.2
RNFY	≤ 0.2
RNAG	0.853
RNFR	≤ 0.2
RNAY	0.359
RNFG	0.662

Variant	one-hybrid fitness for binding parS DNA
RNAR	≤ 0.2
NIRE	≤ 0.2
HAKP	≤ 0.2
CTSH	≤ 0.2
HSAT	≤ 0.2
REAF	≤ 0.2
LGNC	≤ 0.2
RMVG	0.971
RMVL	≤ 0.2
RMKR	≤ 0.2
RMVK	≤ 0.2
RMKG	0.929
RMKP	≤ 0.2
FQCR	≤ 0.2
TNCV	≤ 0.2
IAED	≤ 0.2
TLGD	≤ 0.2
IMTY	≤ 0.2
HASR	≤ 0.2
WPLT	≤ 0.2
RVGW	0.209
RLHN	0.442
